PubChem BioAssay (NCATS)
Records with an inconclusive call do not appear. Where a call stands in place of a potency, no number is given. Activity calls are given as the source filed them. Calls come from the whole dose curve; as a rule, active = well fitted inhibition curve with a large enough effect; inconclusive = small, poorly fitted or top-dose-only effect; inactive = flat fitted curve, though single readings scatter.
Potency is the fitted concentration of half-maximal effect.

What follows are compounds tested on Zika virus NS2B-NS3 protease (assay: Primary screen GU AMC qHTS for Zika virus inhibitors (AID 1347154; note: nearly all actives have a fitted effect of over 70% in size)). Conditions: Zika NS2B-NS3 unlinked protease, AMC fluorogenic substrate; series mostly up to 54.1 µM.
Method in brief: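 Fluorogenic AMC-substrate cleavage by noncovalent NS2B-NS3 protease complex (25 nM, pH 8.0 Tris buffer with Tween 20) followed for 15 minutes at room temperature (~20% conversion). Percent inhibition from ex340/em450 signal change, fitted by 4-parameter Hill equation.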
`CC(C)[C@H]1C(=O)N[C@H](CO)Cc2c[nH]c3cccc(c23)N1C` was tested, and the Potency was “inactive”.
`CCCCOC(=O)c1ccccc1C(=O)OCc1ccccc1` was tested, and the Potency was “inactive”.
`Oc1ccc2c3c1O[C@H]1[C@@H](O)C=C[C@H]4[C@@H](C2)NCC[C@@]341` was tested, and the Potency was “inactive”.
`C[C@H]([C@H](O)CCC(C)(C)O)[C@H]1CC[C@@]2(O)C3=CC(=O)[C@@H]4C[C@@H](O)[C@@H](O)C[C@]4(C)[C@@H]3CC[C@]12C` was tested, and the Potency was “inactive”.
`CCOP(=O)(OCC)C(C)NC(=O)N(CCCl)N=O` (centres undefined) was tested, and the Potency was “inactive”.
In the case of `Cc1ccc(Cl)c(O)c1`, the Potency is reported as “inactive”.
In the case of `CC(O)CN1CCN(CC(=O)[O-])CCN(CC(=O)[O-])CCN(CC(=O)[O-])CC1.[Gd+3]` (centres undefined), the Potency is reported as “inactive”.
With `C[C@@H]1CC[C@@]2(OC1)O[C@H]1C[C@H]3[C@@H]4CC=C5C[C@@H](O[C@@H]6O[C@H](CO)[C@@H](O[C@@H]7O[C@@H](C)[C@H](O)[C@@H](O)[C@@H]7O)[C@H](O)[C@@H]6O[C@@H]6O[C@@H](C)[C@H](O)[C@@H](O)[C@@H]6O)CC[C@]5(C)[C@@H]4CC[C@]3(C)[C@@H]1[C@H]2C` the Potency was “inactive”.
For `C1CCC(NC2CCCCC2)CC1`, the Potency was “inactive”.
`O=S(=O)(O)C(F)(F)C(F)(F)C(F)(F)C(F)(F)C(F)(F)C(F)(F)C(F)(F)C(F)(F)F` was tested, and the Potency was 11.2 µM (active).
In the case of `COC(=O)c1cncn1C(C)c1ccccc1` (centres undefined), the Potency is reported as “inactive”.
`CO[C@H]1CCC(O[C@H]2C[C@H]([C@]3(C)CC[C@]4(C[C@H](O)[C@@H](C)[C@@H]([C@@H](C)C=C(C)C(=O)[C@H](C)C[C@H](C)C(=O)O)O4)O3)O[C@]3(O[C@@H]([C@H]4O[C@@](O)(CO)[C@H](C)C[C@H]4C)C[C@H]3C)[C@H]2C)O[C@H]1C` (some centres undefined) was tested, and the Potency was “inactive”.
In the case of `O=[N+]([O-])c1ccc([As](=O)(O)O)cc1`, the Potency is reported as “inactive”.
With `CSCC[C@@H](NC(=O)[C@@H](Cc1ccccc1)NC(=O)CNC(=O)CNC(=O)[C@@H](N)Cc1ccc(O)cc1)C(=O)O` the Potency was “inactive”.
In the case of `O=c1cccc2n1CC1CNC[C@H]2C1`, the Potency is reported as “inactive”.
`Cc1cc(O)ccc1Cl` was tested, and the Potency was “inactive”.
In the case of `CO/C=C(/C(=O)OC)c1ccccc1Oc1cc(Oc2ccccc2C#N)ncn1`, the Potency is reported as “inactive”.
`O=[N+]([O-])c1cc([N+](=O)[O-])c2ccccc2c1` was tested, and the Potency was “inactive”.
In the case of `CCC(=O)OC1CCC2C3CCC4=CC(=O)CC[C@@]4(C)C3CC[C@]12C` (some centres undefined), the Potency is reported as “inactive”.
`CCOC(=O)c1c(C(C#N)=CN)c2ccc(Cl)c(Cl)c2n1C` was tested, and the Potency was “inactive”.
`NC1=NC(=O)N2CC12` (centres undefined) was tested, and the Potency was “inactive”.
For `CCCCCCCCCC(CC)c1ccc(S(=O)(=O)O)cc1` (centres undefined), the Potency was 11.7 µM (active).
In the case of `C=C[C@@H]1CN2CCC1C[C@@H]2[C@@H](O)c1ccnc2ccccc12` (some centres undefined), the Potency is reported as “inactive”.
For `O=C(O)COc1ccccc1`, the Potency was “inactive”.
`C=C1C[C@H]2[C@H]3CCC(=O)[C@@]3(C)CC[C@@H]2[C@@]2(C)C=CC(=O)C=C12` was tested, and the Potency was “inactive”.
In the case of `CC(C)(C)[C@]1(O)C[C@@H]2OC(=O)C[C@@]23C(=O)O[C@@H]2OC(=O)[C@H](O)C213` (some centres undefined), the Potency is reported as “inactive”.
`COc1ccc(CC2NCCc3cc(OC)c(OC)cc32)cc1OC` (centres undefined) was tested, and the Potency was “inactive”.
In the case of `CC(C)(O)C(=O)Nc1ccc([N+](=O)[O-])c(C(F)(F)F)c1`, the Potency is reported as “inactive”.
`COc1nn(CSP(=S)(OC)OC)c(=O)s1` was tested, and the Potency was “inactive”.
`O=[N+]([O-])c1c2ccccc2cc2ccccc12` was tested, and the Potency was “inactive”.
In the case of `CCCC[N+]1(C)[C@H]2CC(OC(=O)[C@H](CO)c3ccccc3)C[C@H]1[C@H]1O[C@H]12` (some centres undefined), the Potency is reported as “inactive”.
In the case of `O=S(=O)(F)Cc1ccccc1`, the Potency is reported as “inactive”.
In the case of `Cc1nc(-c2ccc(-c3ccc(C(=O)N4CCc5cc6c(cc54)C4(CCN(C)CC4)CO6)cc3)c(C)c2)no1`, the Potency is reported as “inactive”.
`COc1cc([C@@H]2c3cc4c(cc3[C@@H](O)C3COC(=O)C32)OCO4)cc(OC)c1O` (some centres undefined) was tested, and the Potency was “inactive”.
